IP6K1 inhibitor = blocks human inositol hexakisphosphate kinase 1 | Q92551 | IP6K1 kinase, ADP-Glo luminescence, 2 h; hits give low values | activity change, % (series mostly up to about 58 µM) | 140,000 tested, 0.81% active; in the data active = activity change below about -25%
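ADP-Glo luminescence measures ADP made by human IP6K1 during a 2 h RT reaction with ATP/IP6 (mix at 1.3 mM/130 uM); top library doses 57.5 and 19.1 uM final.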
KDM5B inh = blocks human KDM5B histone demethylase activity. AID 1347165. 220,000 tested, 2.6% active. Q9UGL1. KDM5B demethylase, FDH-coupled NADH fluorescence (FDH is formaldehyde dehydrogenase). Potency, µM (highest dose often 57.7 µM), most hits filed as inhibitors; also: nearly all actives have a fitted effect of over 70% in size
Target sequence (Q9UGL1 whole entry, looked up): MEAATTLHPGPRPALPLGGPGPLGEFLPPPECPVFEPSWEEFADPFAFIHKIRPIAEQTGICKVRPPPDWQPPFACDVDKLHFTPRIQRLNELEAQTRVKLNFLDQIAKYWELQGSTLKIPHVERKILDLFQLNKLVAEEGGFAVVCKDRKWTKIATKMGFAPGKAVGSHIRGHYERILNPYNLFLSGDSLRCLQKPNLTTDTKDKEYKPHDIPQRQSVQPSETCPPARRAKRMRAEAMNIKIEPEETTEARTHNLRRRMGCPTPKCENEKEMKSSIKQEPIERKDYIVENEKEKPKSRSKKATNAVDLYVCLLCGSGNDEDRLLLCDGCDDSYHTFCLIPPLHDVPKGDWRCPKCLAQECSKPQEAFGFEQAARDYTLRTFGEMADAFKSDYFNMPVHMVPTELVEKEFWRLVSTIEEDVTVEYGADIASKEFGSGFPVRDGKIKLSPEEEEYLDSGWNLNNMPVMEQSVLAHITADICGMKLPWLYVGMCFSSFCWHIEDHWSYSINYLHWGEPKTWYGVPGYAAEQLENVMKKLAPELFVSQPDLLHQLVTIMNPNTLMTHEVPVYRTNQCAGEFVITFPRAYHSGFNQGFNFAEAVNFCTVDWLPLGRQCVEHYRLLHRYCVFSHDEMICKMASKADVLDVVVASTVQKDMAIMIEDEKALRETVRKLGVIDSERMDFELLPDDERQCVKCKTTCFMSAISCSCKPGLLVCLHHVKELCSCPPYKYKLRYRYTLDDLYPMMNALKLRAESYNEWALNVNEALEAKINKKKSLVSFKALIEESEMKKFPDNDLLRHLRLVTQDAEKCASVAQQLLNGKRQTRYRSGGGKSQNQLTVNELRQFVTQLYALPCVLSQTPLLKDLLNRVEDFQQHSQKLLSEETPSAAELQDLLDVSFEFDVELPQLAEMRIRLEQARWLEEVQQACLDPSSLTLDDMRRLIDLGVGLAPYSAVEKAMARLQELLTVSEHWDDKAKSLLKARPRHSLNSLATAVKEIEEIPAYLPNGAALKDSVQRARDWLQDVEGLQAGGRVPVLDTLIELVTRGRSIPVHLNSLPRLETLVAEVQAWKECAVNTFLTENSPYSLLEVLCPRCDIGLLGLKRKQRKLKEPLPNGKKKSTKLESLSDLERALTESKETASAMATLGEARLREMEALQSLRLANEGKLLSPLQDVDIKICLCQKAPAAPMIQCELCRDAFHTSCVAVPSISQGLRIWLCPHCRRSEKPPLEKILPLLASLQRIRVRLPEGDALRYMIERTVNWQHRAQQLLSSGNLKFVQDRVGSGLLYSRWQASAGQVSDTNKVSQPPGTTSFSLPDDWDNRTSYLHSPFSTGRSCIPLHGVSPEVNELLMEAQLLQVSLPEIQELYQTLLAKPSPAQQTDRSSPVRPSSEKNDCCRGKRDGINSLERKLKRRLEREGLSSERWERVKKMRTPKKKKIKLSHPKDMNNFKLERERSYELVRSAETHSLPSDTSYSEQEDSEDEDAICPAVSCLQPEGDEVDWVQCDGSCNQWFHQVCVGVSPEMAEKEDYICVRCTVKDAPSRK
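Inhibition is measured as reduced NADH fluorescence generation from FDH coupling to formaldehyde release. Truncated KDM5BΔAP at 200 nM final acts on H3K4me3 peptide (12.5 µM in substrate mix) in pH 7.5 HEPES buffer with Tween-20, 30 min, room temperature.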
HEK293 viab = counter-screen for SNCA expression inhibitors: cell viability. HEK-293-SNCA-luc viability, GF-AFC fluorescence, 24 h. Potency, µM (top dose mostly 57.1 µM), most hits filed as cytotoxic. 150,000 tested, 0.12% active; also: nearly all actives have a fitted effect of over 30% in size
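HEK-293-SNCA-luc cells (1500/well) plated 24 h, then exposed 24 h to a dilution series; GF-AFC added 30 min at 37C, fluorescence 405/540 nm; normalised to medium-only and DMSO wells, Hill fit.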
SNCA expr inh = reduces expression of the alpha-synuclein gene; HEK-293 SNCA-luciferase knock-in, luminescence, 24 h; Potency, µM (series often up to 57.2 µM), actives largely listed as inhibitors; 140,000 tested, 0.17% active; AID 1671194; also: nearly all actives have a fitted effect of over 45% in size
Hits are given with their value; 0 = inactive; ? = inconclusive; - = no result shown; [ ] = dose if it differs, or a comment. A selection: hits, their analogues and other compounds. The true share with any hit is near 2.8%. Unless noted, calls follow the shape of the dose curve; as a rule, active = well fitted curve in the direction sought with a large enough effect; inconclusive = small, poorly fitted or top-dose-only effect, or another doubt; inactive = no such curve, though single readings can be large; an effect the other way counts as inactive or inconclusive.

SMILES	IP6K1 inhibitor	KDM5B inh	HEK293 viab	SNCA expr inh
COCc1cc(C)nc2c1C(=O)NC(c1ccc(NC(C)=O)cc1)N2Cc1ccccc1 (configuration not stated)	0	?	0	0
COc1ccc(-c2ccc3c(c2)C(=O)N2CC[C@H](NC(=O)COCC(=O)O)[C@H]2C(=O)N3)cc1	0	20µM	0	0
CCCC(=O)c1cc2c(cc1NC(=O)c1ccccc1F)OCCO2	0	?	0	14.1µM
C[C@@]1(O)CCN(C2CCN(c3ccc(F)cc3)CC2)C[C@@H]1O	0	?	0	0
O=C(c1ccc(CNc2nccc(-c3cccnc3)n2)cc1)N1CCCCC1	0	28µM	0	0
O=C(N[C@H]1CCN2C(=O)c3cc(/C=C/c4ccccc4)ccc3NC(=O)[C@H]12)C1CCCC1	0	31.6µM	0	0
O=C(NCc1ccc2c(c1)CCN2C(=O)c1ccc(F)cc1)c1c(F)cccc1F	0	0	0	0
Cc1ccc(-c2cc3c(=O)n(CCNC(=O)c4cc(C5CC5)[nH]n4)ccn3n2)c(C)c1	0	0	0	0
CC(C)CNC(=O)c1ccc2c(c1)C1(CCCN(CC3CC3)C1)CN2C (configuration not stated)	0	35.5µM	0	0
CCOc1ccccc1NC(=O)c1cc2c(N3CCSCC3)nc(C)cn2n1	0	28.2µM	0	0
OCC1CCCN(c2ccc(-c3nc(-c4cccc(C(F)(F)F)c4)no3)cn2)C1 (configuration not stated)	0	28.2µM	0	0
Cc1cn2nc(C(=O)Nc3ccc(F)cc3C)cc2c(N2CCSCC2)n1	0	25.1µM	?	0
CN1CC2(CCCN(Cc3cccc4nonc34)C2)OC1=O (configuration not stated)	0	0	0	0
COc1ccc(CCNc2ncnc3c2CN(c2ccccc2)C(=O)CN3C)cc1	0	0	0	0
COc1ccc(-c2ccc(-c3nc(CC(C)C)no3)cn2)c2cccnc12	0	28.2µM	0	0
CN(C)C(=O)c1ccn2cncc2c1	0	35µM	0	0
O=C1CCN(Cc2ccccc2OCC(O)CN2CCCCC2)CCN1 (configuration not stated)	0	0	0	0
CCOc1ccccc1NC(=O)NCc1nc(-c2ccc(OC)cc2)oc1C	-	0	-	-
CCc1ccccc1OCCN(C)Cc1ncc[nH]1	0	22.4µM	0	0
COCCCNC(=O)c1cc2c(=O)[nH]c(-c3ccccc3)cn2n1	0	25.1µM	0	0
COCCCNc1nc2c(S(=O)(=O)c3ccc(C)c(C)c3)nnn2c2ccccc12	0	79µM	0	0
COc1ccc(C(=O)NCC23CCCC=C2NC(=O)CC3)cc1OC (configuration not stated)	0	-	0	0
CCCc1noc(-c2ccn3c(CNC(=O)c4ccc5ccccc5n4)nnc3c2)n1	0	12.6µM	0	0
CCCCN(C)C(=O)Cn1nc(C)c2sc(-c3ccccc3)nc2c1=O	0	28.2µM	0	0
O=C(c1cc2n(n1)CC(c1ccc3c(c1)OCO3)OC2)N1CCCC1 (configuration not stated)	0	28.2µM	?	0
SMILES	IP6K1 inhibitor	KDM5B inh	HEK293 viab	SNCA expr inh
Cc1cccc(CC2CC(=O)N(c3ccc4ccccc4n3)C2=O)c1 (configuration not stated)	-	0	-	-
Cc1ccc(CNC(=O)c2ccc(-c3ccc(N4CCSCC4)nc3)cc2)o1	0	0	?	0
CC(C)Oc1ccc(C(CC(=O)O)NC(=O)c2ccccc2Cl)cc1 (configuration not stated)	-	0	-	-
CCCCCCCCCCCCSCCC(N)=O	-	0	-	-
CN1C(=O)[C@@H]2C[C@@H](CN2Cc2ccc(OC(F)(F)F)cc2)Oc2ccccc21	0	0	0	0
Cc1ccc(C(=O)N2CCN(c3nc4ncccc4o3)CC2)cc1	0	?	0	0
CC(C)(Oc1nn(CC2CCOCC2)c2ccccc12)C(=O)NCc1ccncc1	0	0	0	0
N#Cc1ccc(C(=O)N2CCC(C(=O)N3CCCCCCNC(=O)CC3)CC2)cc1	0	0	0	0
COCc1ccc2c(c1)c(OC(C)(C)C(=O)NCCc1ccccn1)nn2CCC(C)C	0	?	0	0
O=C(O)Cc1c[nH]c2ccccc12	-	0	-	-
COCCCNC(=O)c1c(C)noc1-c1cc(OC)c(OC)c(OC)c1	0	32µM	0	0
CC(C)CNC(=O)c1cc2cn(C3CC3)cc2s1	0	?	0	0
CCn1c(=O)c2c(cc(C)n2C)n(CC(=O)Nc2ccc(C)cc2C)c1=O	0	0	0	0
COc1cc(Cl)ccc1C(=O)N1CCN(c2cc(C(F)(F)F)nc(C)n2)CC1	0	?	0	0
CN(C)C(=O)c1ccc2ccnn2c1	0	32µM	0	0
CC(=O)Oc1ccccc1C(=O)Nc1ccc2c(c1)CN(Cc1ccc(Cl)cc1)C(=O)C(C)O2 (configuration not stated)	0	35.5µM	0	0
COc1ccccc1-c1nc(C(=O)NCc2ccc(F)cc2)n2ccccc12	0	79.4µM	0	0
Cc1ccccc1CN1Cc2nc(-c3ccc4c(c3)OCO4)ccc2OCC1=O	0	35µM	?	0
CC1(C)C(=O)N(Cc2ccccc2)[C@H]2CN(c3ccnc(N4CCOCC4)c3)C[C@@H]2[S+]1(=O)[O-]	0	0	0	0
COc1cc2c(cc1OC)C(C[C@H]1CN(C(=O)Nc3ccc(F)cc3)CC[C@H]1CC(=O)O)=NCC2	0	28µM	0	0
Oc1ccccc1CN1CCNc2cnc(Nc3ccccc3)cc2C1	0	22.4µM	0	?
C1CNC(c2nc(CCOCC3CCOCC3)no2)C1 (configuration not stated)	0	0	0	0
Cn1ncc2c(C(=O)NCc3ccc(F)cc3)cc(-c3ccc([S+](C)(=O)[O-])cc3)nc21	0	50.1µM	0	?
COc1cc(-c2nccc3c(=O)cc(N4CCOCC4)oc23)ccn1	0	25µM	0	0
COCCNc1nc2c(S(=O)(=O)c3ccc(C(C)C)cc3)nnn2c2ccccc12	0	?	0	0
SMILES	IP6K1 inhibitor	KDM5B inh	HEK293 viab	SNCA expr inh
COc1cc(CNC(=O)c2ccc3c(c2)NC(C)(CNc2ccccc2)CO3)cc(OC)c1 (configuration not stated)	0	?	0	?
CCc1ccc(N2CC(c3noc(-c4ccc5ncccc5c4)n3)CC2=O)cc1 (configuration not stated)	0	32µM	0	0
COc1ccc(C2=CC(c3ccccc3Cl)n3nc(-c4ccc(C)cc4)nc3N2)cc1 (configuration not stated)	0	0	?	0
CCc1noc(-c2cccn3c(CNC(=O)C(C)Oc4ccccc4)nnc23)n1 (configuration not stated)	0	?	0	0
O=C(Cn1ccn2nc(-c3ccc(F)cc3)c(CO)c2c1=O)Nc1ccc(Cl)cc1F	0	31.6µM	0	0
O=C(Nc1ccc(Cl)cc1)c1cc2n(n1)CC(c1ccc3c(c1)OCO3)OC2 (configuration not stated)	0	28.2µM	0	0
O=C(CCC1CCN(C(=O)c2ccccc2)CC1)NCCCN1CCCc2ccccc21	0	10µM	0	0
